Compound activity (PubChem BioAssay)
MITF primary – human MITF inhibition, primary screen | AlphaScreen MITF homodimerization, bead proximity signal | inhibition, % at 2.6 µM | hit rate 0.91% among 650,000; in the data active = inhibition above about 50%
FBW7 act – human FBW7 E3 ligase activation, primary screen. hit rate 0.13% among 650,000. AID 1259310. Q969H0. AlphaScreen FBW7–phospho-cyclin E peptide binding, activator screen. normalized activity (activation), % at 26.1 µM; in the data active = normalized activity above about 1.9%;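 note: purified mutant Fbw7 with reduced substrate affinity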
TEAD-YAP block – TEAD-YAP interaction inhibition | HEK-TIYL cells, TEAD-Gal4/YAP UAS-luciferase luminescence | inhibition, % at 9.12 µM | hit rate 1.4% among 640,000 | AID 1259422; in the data active = inhibition above about 32%
GPR151 ag – activators of human GPR151; PathHunter beta-arrestin GPR151 cells, luminescence; activation, % at 11.2 µM; hit rate 1% among 650,000; AID 1508602; in the data active = activation above about 4.9%
GPR151 confirm – human GPR151 activation, confirmation screen | shares compounds with GPR151 ag | GPR151 PathHunter beta-arrestin cells, luminescence, 90 min; % of EA-reagent control over plate median | activation, % at 11.2 µM | 6,700 tested, under 10 active;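 active = mean percent activation across replicates above the confirmation screen cutoff of 4.91%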
GPR119 ag – counter-screen for GPR151 activators: effect on human GPR119; shares compounds with GPR151 ag; GPR119 PathHunter beta-arrestin cells, luminescence, 90 min; 0 = compound-well median, 100 = enzyme-acceptor control; activation, % at 11.2 µM; hit rate 0.3% among 6,700;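 active = mean percent activation in the counterscreen above 29.09%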;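 note: counterscreen on off-target GPR119 to flag nonselective hits from the GPR151 activator screen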
Target sequence (Q8TDV5 whole entry, looked up): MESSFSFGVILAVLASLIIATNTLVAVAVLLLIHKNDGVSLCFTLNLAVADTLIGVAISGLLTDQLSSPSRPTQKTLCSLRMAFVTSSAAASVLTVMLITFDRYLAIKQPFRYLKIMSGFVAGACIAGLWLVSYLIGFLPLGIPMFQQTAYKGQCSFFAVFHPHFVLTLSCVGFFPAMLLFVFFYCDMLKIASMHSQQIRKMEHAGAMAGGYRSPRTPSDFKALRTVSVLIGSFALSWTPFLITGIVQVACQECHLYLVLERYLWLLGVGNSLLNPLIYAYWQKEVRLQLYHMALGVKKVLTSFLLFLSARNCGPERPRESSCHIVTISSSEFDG
Hits are given with their value; – = inactive; · = no result given. Rows were chosen to be rich in hits. Some 3.5% of all compounds tested hit in one or more screens of this group.

SMILES | MITF primary | FBW7 act | TEAD-YAP block | GPR151 ag | GPR151 confirm | GPR119 ag
Cc1ccc(S(=O)(=O)N(C)CC(=O)OCc2cc([N+](=O)[O-])cc3c2OCOC3)cc1 | – | – | – | 8.1 | – | –
N#Cc1c(-c2ccccc2)cc(-c2cccc([N+](=O)[O-])c2)c(C#N)c1N | – | – | – | 5.9 | – | –
O=C(N/N=C/c1cccc(O)c1O)c1nn(Cc2ccccc2)c(=O)c2ccccc12 | – | – | – | – | · | ·
CC(=O)c1ccc(OC(=O)c2cncc(Br)c2)cc1 | – | – | – | – | · | ·
O=C1c2ccccc2NC2(C(=O)N(Cc3cccc4ccccc34)c3ccccc32)N1c1ccccc1 (stereo not drawn) | – | – | – | 7.0 | – | –
COc1ccc(OC)c(C2NC(C(=O)O)C3C(=O)N(c4cccc(C(=O)O)c4)C(=O)C23)c1 (stereo not drawn) | – | – | – | 5.0 | – | –
COc1ccccc1OCc1nnc(SCCN2CCOCC2)o1 | – | – | – | 5.9 | – | –
COc1ccc(/C=C/C2=NC(=C\c3cccc(OC)c3)/C(=O)O2)cc1 | – | – | – | – | · | ·
Cc1ccc(Cl)c2c1NC(=O)C21SCCS1 | – | – | – | 8.6 | – | –
CCN(CC)S(=O)(=O)c1cc(C(=O)OCC(=O)Nc2ccc(C(N)=O)cc2)ccc1C | – | – | – | – | · | ·
CCCCN(CC)S(=O)(=O)c1ccc(C(=O)Nc2ccc3c4c(cccc24)C(=O)N3CC)cc1 | – | – | – | 9.7 | – | –
O=C(CC1(O)C(=O)Nc2ccccc21)c1ccc([N+](=O)[O-])cc1 (stereo not drawn) | – | – | – | – | · | ·
O=C1CN(c2ccc(S(=O)(=O)N3CCC(Cc4ccccc4)CC3)cn2)CCN1 | – | – | – | 7.3 | – | –
COC(CNS(=O)(=O)c1cc(Br)cc2c1N(C(=O)C1CC1)CC2)OC | – | – | – | – | · | ·
Nc1nc(NCc2ccccc2)cc(-c2csc3ccccc23)n1 | – | – | – | – | · | ·
Nc1nonc1-n1nnc(C(=O)N/N=C/c2ccco2)c1CN1CCc2ccccc21 | – | – | – | 11 | – | –
COc1ccccc1N1CCN(S(=O)(=O)c2ccc(Br)cc2C)CC1 | – | – | – | 8.5 | – | –
O=C(/C=C/c1cccc(F)c1)N1CCC(n2c(C3CCCO3)nc3cccnc32)CC1 (stereo not drawn) | – | – | – | – | · | ·
COc1ccc(Cl)cc1C(=O)n1nc(C)cc1C | – | – | – | 9.6 | – | –
Cc1ccc(Cl)cc1N1CCN(C(=O)CCNc2c(N3CCCC3)c(=O)c2=O)CC1 | – | – | – | – | · | ·
Cc1ccc(Nc2c(-c3ccc(N4CCOCC4)cc3)nc3c[n+](CC(N)=O)ccn23)cc1 | – | – | – | 5.1 | – | –
COc1ccccc1-n1c(CNC(=O)c2ccc(S(=O)(=O)N3CCCCC3)cc2)nnc1SCC(=O)Nc1nccs1 | – | – | – | 5.4 | – | –
CC(NC(=O)CCCn1c(=O)[nH]c2ccsc2c1=O)C12CC3CC(CC(C3)C1)C2 (stereo not drawn) | – | – | – | – | · | ·
S=c1[nH]nc(-c2ccccc2)n1/N=C/C=C/c1ccco1 | – | – | – | – | · | ·
COC(=O)c1ccccc1NC(=O)CN(c1ccccc1OC)S(C)(=O)=O | – | – | – | – | · | ·
SMILES | MITF primary | FBW7 act | TEAD-YAP block | GPR151 ag | GPR151 confirm | GPR119 ag
CC(C(=O)Nc1nc2ccccc2s1)N1C(=O)c2ccccc2C1=O (stereo not drawn) | – | – | – | 9.7 | – | –
CC(C)(C)c1ccc(C(=O)Nc2ncc(Cc3ccc(F)cc3)s2)cc1 | – | – | – | – | · | ·
CC1CCCCN1C(=O)Cn1c(=O)n(-c2ccc(F)cc2)c(=O)c2sccc21 (stereo not drawn) | – | – | – | 5.2 | – | –
CC(C(=O)Nc1ccc(Br)cc1F)N1Cc2ccccc2C1=O (stereo not drawn) | – | – | – | – | · | ·
O=C(NCCCc1ccccc1)C1CCN(C(=O)N2CCOc3ccccc32)CC1 | – | – | – | 6.1 | – | –
O=C(O)c1cc(N=Cc2nc(-c3ccc(Cl)cc3)oc2O)ccc1O | – | – | – | – | · | ·
Cc1cc(C=C2C(=O)NC(=S)NC2=O)c(C)n1-c1ccc([N+](=O)[O-])cc1 | – | – | – | 6.1 | – | –
COc1ccc(-c2nnc(SCC(=O)Nc3ccc(F)c(Cl)c3)o2)cc1 | – | – | – | 5.0 | – | –
CS(=O)(=O)N(CC(=O)Nc1ccc(Cl)c(Cl)c1)c1ccc2c(c1)OCO2 | – | – | – | – | · | ·
COc1ccc(CCC(=O)Nc2nc3c(s2)C(=O)CC(C)(C)C3)cc1 | – | – | – | 6.5 | – | –
N#CC1=C(SCC(=O)Nc2cccc(Br)c2)NC(=O)CC1c1cccs1 (stereo not drawn) | – | – | – | – | · | ·
COc1cc(/C(C)=N/NC(=O)c2cc(-c3cccc4ccccc34)n[nH]2)ccc1O | – | – | – | – | · | ·
COc1cc([N+](=O)[O-])ccc1NC(=O)COC(=O)C(CC(C)C)NC(N)=O (stereo not drawn) | – | – | – | 5.3 | – | –
O=C(Oc1ccccc1[N+](=O)[O-])c1ccccc1Cl | – | – | – | 10 | – | –
O=C(NCc1cccs1)c1cccnc1 | – | – | – | – | · | ·
Cc1ccc(NC(=O)C(C)N2C(=O)c3ccccc3C2=O)cc1C (stereo not drawn) | – | – | – | 6.3 | – | –
Cc1cc(=S)cc(C)n1CCCn1ccnc1 | – | – | – | – | · | ·
NC(=O)c1cc(-c2ccc3c(c2)OCO3)no1 | – | – | – | 5.7 | – | –
O=C(c1ccco1)N1CCc2ccc(NC(=O)C3(c4ccccc4)CCOCC3)cc21 | – | – | – | 8.4 | – | –
CCCCC1CCC(c2ccc(-c3ccc(C4CCC(CC)CC4)cc3)nc2)CC1 (stereo not drawn) | – | – | – | – | · | ·
Cc1ccc(S(=O)(=O)NCC2(c3cccs3)CCOCC2)c(C)c1 | – | – | – | 7.3 | – | –
O=C(/C=C/c1cccs1)NC(=S)NNC(=O)c1ccco1 | – | – | – | – | · | ·
Cc1ccc(SCC(=O)O/N=C(\N)c2cccc([N+](=O)[O-])c2)cc1 | – | – | – | 5.2 | – | –
COc1ccc(-c2cc(C(=O)N/N=C(\C)c3ccc(Cl)cc3)[nH]n2)cc1 | – | – | – | – | · | ·
O=C(CN1C(=O)NC(Cc2c[nH]c3ccccc23)C1=O)NCCCN1CCCC1=O (stereo not drawn) | – | – | – | – | · | ·
Cc1ccc(C(=O)N2CCN(C=O)CC2)c(Cl)c1 | – | – | – | 6.5 | – | –
Cc1cc(Cl)ccc1OC(=O)C1COc2ccccc2O1 (stereo not drawn) | – | – | – | – | · | ·
CCOC(=O)C1=C(O)/C(=C/c2ccc(N(C)C)cc2)N=C1C | – | – | – | 12.2 | – | –
O=C(c1cccnc1)N1CCN(Cc2ccc([N+](=O)[O-])cc2)CC1 | – | – | – | – | · | ·
